Source: PubChem BioAssay (National Center for Advancing Translational Sciences (NCATS))
Compounds with a hit are over-represented: about 6.8% of the library has one in this group of screens.
PINK1 modulator: changes PINK1 expression. PINK1 immunofluorescence, high-content cytometry, 24 h. Potency, µM (doses to about 76.6 µM), without a hit: top-dose activation (PINK1 increase), most hits filed as activators. 0.2% of 410,000 active; active means well fitted activation curve with a large enough effect; inconclusive means small, poorly fitted or top-dose-only effect; cell line not stated here; further: % of control where 0% means no effect; nearly all actives have a fitted effect of over 65% in size
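Measures PINK1 amount and localization on or inside mitochondria by immunofluorescence. Stable cells get compounds at 5 concentrations for 24 hours before fixation and staining; CCCP controls included.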
KB-V1 cytotox: KB-V1 MDR subline cytotoxicity. KB-V1 MDR cells viability, CellTiter-Glo, 72 h. Potency, µM (top dose mostly 46.1 µM), usual class: cytotoxic. 3.4% of 400,000 active; further: on the % scale 0 is the no-effect control and ±100 the full control effect; nearly all actives have a fitted effect of over 60% in size
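KB-V1 cells (P-gp-expressing MDR subline of KB-3-1) in phenol-red-free DMEM with 10% FBS were exposed to library compounds over a concentration series for 72 h at 37 degrees C. Viability read by CellTiter-Glo luminescence; concentration-effect curves fitted after normalization.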
MCF10A rereplic: inducers of DNA re-replication in MCF 10A breast cells. MCF 10A DNA re-replication, Hoechst nuclear intensity, 48 h. 2.9% of 350,000 active. Potency, µM (highest dose often 46.1 µM), for inactives: at the top dose activity, positive = re-replication, usual class: activators; further: % of control where 0% means no effect; nearly all actives have a fitted effect of over 50% in size
SW480 rerep: inducers of DNA re-replication in SW480 colon cancer cells; SW480 DNA re-replication, Hoechst DNA content imaging, 48 h; Potency, µM (series often up to 46.1 µM), for the others: at the highest dose re-replication activation, hits mostly activators; 1.8% of 340,000 active; AID 624297; further: % of control where 0% means no effect; nearly all actives have a fitted effect of over 55% in size
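Readout is total intensity of Hoechst-stained nuclei, excited at 405 nm and collected at 500-530 nm. Compound treatment lasted 48 hr at 37 C in 5% CO2 before staining.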
PTAP TSG101 blk: blocks PTAP/TSG101 interaction to inhibit HIV-1 budding. 340,000 tested, under 10 active. Q99816. Fluorescence polarization, FITC-PTAP peptide / Tsg101 binding. Potency, µM (highest dose often 115 µM), inactives show top-dose activity change, negative = inhibition, usual class: inhibitors; active means well fitted inhibition curve with a large enough effect in the main read-out, with a control signal flat, not every such curve was filed as active; inconclusive means small, poorly fitted or top-dose-only effect, or effect the other way, or a change in a side signal; inactive means no such curve, though single readings can be large or run the other way; further: % of control where 0% means no effect
Target sequence (Q99816 whole entry, looked up): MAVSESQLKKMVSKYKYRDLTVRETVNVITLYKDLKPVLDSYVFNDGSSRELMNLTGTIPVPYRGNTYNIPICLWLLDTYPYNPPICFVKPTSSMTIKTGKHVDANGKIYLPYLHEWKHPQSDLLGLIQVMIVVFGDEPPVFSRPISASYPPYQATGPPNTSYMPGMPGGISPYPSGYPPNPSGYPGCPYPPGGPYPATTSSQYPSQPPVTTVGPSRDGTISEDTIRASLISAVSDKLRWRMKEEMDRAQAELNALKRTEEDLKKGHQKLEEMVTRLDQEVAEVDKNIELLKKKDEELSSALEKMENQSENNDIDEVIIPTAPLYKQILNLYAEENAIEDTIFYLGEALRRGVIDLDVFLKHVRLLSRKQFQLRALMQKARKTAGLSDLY
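Compounds were pin-transferred onto Tsg101 binding domain (10 uM final) in HEPES pH 7.5 buffer, then FITC-PTAP peptide was added at 50 nM final. After 20 min at RT, polarization reported peptide displacement across a qHTS concentration series.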
KB-3-1 tox: kills parental KB-3-1 adenocarcinoma cells | 1.4% of 400,000 active | KB-3-1 viability, CellTiter-Glo ATP luminescence, 72 h | Potency, µM (doses to about 46.1 µM), actives largely listed as cytotoxic; further: on the % scale 0 is the no-effect control and ±100 the full control effect; nearly all actives have a fitted effect of over 60% in size
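Screening of KB-3-1 cells (DMEM, 10% FBS, phenol-red free) ran from lowest to highest compound concentration; after 72 h at 37 °C viability was read luminescently and curves fitted.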
An asterisk follows results filed as active; i = inactive; ? = inconclusive; nt = no result given; [ ] = another dose, or the depositor's remark. Unless noted, the call rests on the fitted dose curve; in most records, active means well fitted curve in the direction sought with a large enough effect; inconclusive means small, poorly fitted or top-dose-only effect, or another doubt; inactive means no such curve, though single readings can be large; an effect the other way counts as inactive or inconclusive. Potency means the concentration at half of the fitted maximal effect.

SMILES	PINK1 modulator	KB-V1 cytotox	MCF10A rereplic	SW480 rerep	PTAP TSG101 blk	KB-3-1 tox
CCOC(=O)c1cc(C)n(CC2CCC(C(=O)Nc3cccc(C)c3)CC2)c1C (stereo not given)	1%	nt	nt	nt	nt	nt
CCCCCCCCCCCC(CC1OC(=O)C1CCCCCC)OC(=O)C(CC(C)C)NC=O (stereo not given)	nt	nt	5.3µM*	13%	nt	nt
COc1ccc(CC(=O)O/N=C(\N)c2ccncc2)cc1OC	1%	i	nt	nt	nt	i
Cc1ccnc2ccc3ccccc3c12	nt	i	nt	nt	nt	8.2µM*
O=C(c1ccccc1)c1nn(-c2ccccc2)c2nnc(Cc3ccccc3)c(=O)n12	1%[38.3 µM]	?	23µM*	18µM*	0%	?
COC(=O)CCS(=O)(=O)c1cc(Cl)ccc1Cl	17%[38.3 µM]	i	6%	-2%	-3%	i
Cc1nc(N2CCCCC2C)c2c(C)c(C(=O)Nc3cccc(C(F)(F)F)c3)sc2n1 (stereo not given)	9%	?	18µM*	27%	2%	i
Nc1ncnc2c1cnn2-c1ccccc1	nt	?	5%	-15%	-6%	i
CN(C)c1ccc(/C=C/c2ccnc3ccccc23)cc1Br	4%	?	nt	nt	nt	?
CCC(C)NC(=O)Cn1ncc2c(C)n(Cc3ccc(F)cc3)c(C)c2c1=O (stereo not given)	1%	i	nt	nt	nt	i
Cc1ccc(S(=O)(=O)N(C)CCCC(=O)Nc2ccc(C)cc2C)cc1	0%	21µM*	2%	?	1%	i
CCOC(=O)c1cc2c(=O)n3ccccc3nc2n(Cc2ccc(Cl)cc2)c1=N	1%	i	1.6µM*	2.1µM*	0%	i
O=C1C2CC=CCC2C(=O)N1c1ccc(OCC(O)Cn2nnc3ccccc32)cc1 (stereo not given)	-1%	15µM*	4%	0%	-6%	?
COc1cccc(-c2cc3c(c(OC)c2)OCCN(Cc2cccn2-c2ccccn2)C3)c1	-1%	nt	nt	nt	nt	nt
COc1cc2oc(=O)c(CC(=O)NCCc3ccccc3F)c(C)c2cc1OC	4%	i	nt	nt	nt	i
COc1ccc(-c2c(C)nn3c(N4CCOCC4)cc(C)nc23)cc1OC	3%	i	14%	-7%	0%	i
CCOc1ccc(C2c3[nH]c4ccccc4c3CCN2C(=O)CCc2ccccc2)cc1 (stereo not given)	0%	nt	nt	nt	nt	nt
Cc1ccc(NC(=O)c2cc(=O)c3ccccc3o2)cc1S(=O)(=O)N1CCCCC1	5%	9.2µM*	?	-2%	-3%	?
O=C(c1ccc(N2CCCC2)c([N+](=O)[O-])c1)N1CCc2ccccc2C1	4%	2.6µM*	?	93%	-8%	?
COc1ccc(-c2cc(C)no2)cc1S(=O)(=O)NC(C)C	1%	i	nt	nt	nt	i
O=C1C2=C(NC(=S)NC2c2ccc(Cl)cc2)NC(c2ccc(Cl)cc2)N1c1ccc(Cl)cc1 (stereo not given)	-2%	?	?	?	-7%	16µM*
Cc1nc2sc(C(c3ccco3)N3CCN(c4ccccc4F)CC3)c(O)n2n1 (stereo not given)	-3%[38.3 µM]	i	18µM*	17%	-7%	i
